The assay deals with HIV-1 nucleocapsid protein NCp7 (binding to TG oligonucleotide). Kind of assay: HIV Nucleocapsid (AID 346).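 Note: potency is for inhibitors that block NC binding and lower polarization.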 The note with it: HIV-1 NC / fluorescein-TGTGTGTG probe, fluorescence polarization. Summed up: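 NCp7 100 nM + fluorescein TG4xF 10 nM; Hepes pH 7.5/250mM NaCl/1uM ZnCl2/0.004% PEG 20000; 1 hr RT; FP, 45 s exposure; oligo-only wells as negative control.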

Values without a mark were called inactive. The rule behind the calls is not given here. Bounds are passed on as bounds.
Potency is the fitted concentration of half-maximal effect.

For the compound `Cc1cccc(CNc2ncnc3ccc(-c4ccc5c(c4)OCO5)cc23)c1`, the Potency was above 20 µM.
`CS(=O)(=O)Nc1cccc(-c2ccc3ncnc(NC4CC4)c3c2)c1`: the Potency was above 20 µM.
With `COc1ccc(C(=O)N2CCC3(CCN(Cc4nccs4)CC3)CC2)cc1` the figure was above 20 µM.
As for `COc1cccc(Nc2ncc3nc(-c4cc(F)cc(F)c4)c(=O)n(C4CC4)c3n2)c1`, the Potency was above 4 µM.
Then `COc1ccc2[nH]cc(CCNc3ncnc4ccc(-c5ccccc5OC)cc34)c2c1`, with above 20 µM; and `Cn1cccc1C(=O)N1CCC[C@@]2(CCN(Cc3nccs3)C2)C1`, with above 20 µM.
In the case of `CN(C)C(=O)c1ccc(-c2ccc3ncnc(Nc4ccccc4)c3c2)cc1`, the Potency was above 20 µM.
In the case of `COc1ccccc1CNc1ccnc(-c2ccc(C(=O)N(C)C)cc2)n1`, the Potency is above 20 µM.
Then `COCCn1c(=O)c(-c2cc(F)cc(F)c2)nc2cnc(OCc3ccccc3)nc21`, with above 20 µM; and `Fc1ccc(Nc2ncncc2-c2ccoc2)cc1`, with above 20 µM; and `COc1ccc(-c2nc3cnc(OC)nc3n(C3CC3)c2=O)cc1`, with above 20 µM.
With `Clc1ccccc1-c1cncnc1NCCN1CCOCC1` the figure was above 20 µM; with `COc1ccccc1CNc1nc(-c2cccc(NS(C)(=O)=O)c2)nc2ccccc12`, above 20 µM; with `COc1ncc2nc(CCc3ccccc3)c(=O)n(Cc3cccs3)c2n1`, above 20 µM.
With `O=c1c(-c2cccs2)nc2cncnc2n1Cc1ccc(F)cc1` the figure was above 20 µM.
For `O=C(c1cnccn1)N1CCC2(CC1)CCN(C(c1ccccc1)c1ccccc1)CC2`, the Potency is above 20 µM.
With `O=S(=O)(c1ccccc1)N1CCC2(CCCN(Cc3cc(C(F)(F)F)cc(C(F)(F)F)c3)C2)CC1` the figure was above 20 µM; with `CS(=O)(=O)N1CCC2(CC1)CN(C(=O)Nc1ccccc1)C2`, above 20 µM; with `COCCn1c(=O)cnc2cnc(Nc3cccc(OC)c3)nc21`, above 20 µM.
With `Cc1noc(C)c1-c1nc(NCCN2CCOCC2)c2ccccc2n1` the figure was above 20 µM; with `Cn1cccc1C(=O)N1CCC[C@@]2(CCN(c3ccccc3)C2)C1`, above 20 µM; with `O=c1cnc2cnc(Oc3ccccc3)nc2n1CCc1ccccc1`, above 20 µM.
Then `CC(C)CN1CC[C@@]2(CCCN(C(=O)c3cnccn3)C2)C1`, with above 4 µM; and `COc1ccccc1CNc1nc(-c2c(C)noc2C)nc2ccccc12`, with above 20 µM.
Turning to `COc1ccc(-c2nc3cnc(N4CCOCC4)nc3n(-c3ccc(OC)cc3)c2=O)cc1`, the Potency was above 20 µM.
Then `COCCNc1nc(-c2cccc(OC)c2)nc2ccccc12`, with above 20 µM.
With `CC(=O)N1CCC2(CC1)CN(C(=O)Nc1cccc(C#N)c1)C2` the figure was above 20 µM; with `COc1cccc(Cn2c(=O)c(-c3ccc(Cl)cc3)nc3cnc(OC)nc32)c1`, above 20 µM; with `CCNc1ncc2nc(-c3ccc(Cl)cc3)c(=O)n(CCC#N)c2n1`, above 20 µM.
With `COc1ccc(Oc2ncc3nc(CCc4ccccc4)c(=O)n(CCC#N)c3n2)cc1` the figure was above 20 µM; with `N#CCCn1c(=O)cnc2cnc(N3CCNCC3)nc21`, above 20 µM; with `CCNc1ncc2nc(-c3ccccc3)c(=O)n(CCOC)c2n1`, above 20 µM.
As for `CC(C)NC(=O)N1CC2(CCN(S(=O)(=O)c3ccccc3)CC2)C1`, the Potency was above 20 µM.
In the case of `O=C(c1csnn1)N1CCC2(CCN(Cc3cc(C(F)(F)F)cc(C(F)(F)F)c3)CC2)CC1`, the Potency was above 20 µM.
Take `Cn1cccc1C(=O)N1CCC2(CC1)CN(c1ccncc1)C2`: the Potency is above 20 µM.
With `Cc1nc2cncnc2n(C2CC2)c1=O`, the Potency is above 20 µM.
Consider `CN(C)c1ncc2nc(-c3ccccc3)c(=O)n(C)c2n1`, for which the Potency was above 20 µM.
Then `COc1ncc2nc(-c3ccc(Cl)cc3)c(=O)n(Cc3cccs3)c2n1`, with above 20 µM; and `CC(=O)N1CCC2(CC1)CCN(c1ccccc1)CC2`, with above 20 µM.
Then `COc1ccccc1CNc1ncncc1-c1ccoc1`, with above 20 µM; and `O=C(c1cc(C(F)(F)F)cc(C(F)(F)F)c1)N1CCC[C@@]2(CCN(c3ccncc3)C2)C1`, with above 20 µM.
Then `COc1ncc2nc(-c3ccccc3)c(=O)n(C3CC3)c2n1`, with above 20 µM; and `Clc1ccccc1-c1nc(NCc2cccs2)c2ccccc2n1`, with above 20 µM.
For the compound `COc1ccc2[nH]cc(CCNc3ncncc3-c3cccnc3)c2c1`, the Potency was above 20 µM.
With `CNc1nc(-c2ccc(N(C)C)cc2)nc2ccccc12` the figure was above 20 µM.
With `Cc1noc(C)c1-c1cc(NCCN2CCOCC2)ncn1` the figure was above 20 µM; with `Cc1noc(C)c1-c1nc(NCc2cccnc2)c2ccccc2n1`, above 20 µM; with `COc1ccccc1CNc1ncncc1-c1ccc(C(=O)N(C)C)cc1`, above 20 µM.
With `COCCn1c(=O)c(CCc2ccccc2)nc2cnc(Nc3ccccc3)nc21` the figure was above 20 µM; with `CN(C)c1ncc2nc(-c3ccc(F)cc3)c(=O)n(CCc3ccccc3)c2n1`, above 20 µM.
With `COc1ccccc1-c1nc(Nc2ccncc2)c2ccccc2n1`, the Potency is above 20 µM.
Turning to `O=C(c1ccncc1)N1CCC[C@@]2(CCN(c3ccccn3)C2)C1`, the Potency was above 20 µM.
Then `N#Cc1ccc(CN2CCC3(CC2)CCN(S(=O)(=O)c2ccccc2)CC3)cc1`, with above 20 µM; and `Cc1ccccc1-c1cc(N2CCN(C)CC2)ncn1`, with above 20 µM; and `COCCn1c(=O)c(-c2ccc(OC)cc2)nc2cnc(N3CCOCC3)nc21`, with above 20 µM.
With `COc1ccc2[nH]cc(CCNc3ccnc(-c4ccccc4C)n3)c2c1` the figure was above 20 µM; with `CN(C)Cc1ccccc1-c1ccc2ncnc(NC3CC3)c2c1`, above 20 µM.
Then `O=c1c(-c2cccs2)nc2cnc(N3CCNCC3)nc2n1C1CC1`, with above 20 µM; and `CS(=O)(=O)N1CCC2(CC1)CN(c1ccncc1)C2`, with above 4 µM.
Regarding `O=C(c1cnccn1)N1CCC2(CC1)CN(Cc1ccccc1)C2`, the Potency is above 20 µM.
With `COc1cccc(-c2ccc3ncnc(N(C)Cc4ccco4)c3c2)c1`, the Potency was above 20 µM.
As to `N#Cc1cccc(NC(=O)N2CCCC3(CCN(C(=O)c4cccc(F)c4)CC3)C2)c1`, the Potency is above 20 µM.
Then `COc1ccc(C(=O)N2CCC3(CCN(C(=O)Nc4cccc(C#N)c4)CC3)CC2)cc1`, with above 20 µM.
Consider `O=C(c1csnn1)N1CCC2(CCN(Cc3nccs3)CC2)CC1`, for which the Potency was above 20 µM.
For `c1ncc(-c2ccoc2)c(NC2CC2)n1`, the Potency was above 20 µM.
With `CS(=O)(=O)Nc1cccc(-c2ccc3ncnc(NCc4cccnc4)c3c2)c1` the figure was above 20 µM; with `CN1CCCC2(CCN(C(=O)c3cccc(F)c3)CC2)C1`, above 20 µM.
Then `COc1ccc(C(=O)N2CCC3(CCCN(c4ncccn4)C3)CC2)cc1`, with above 20 µM; and `CS(=O)(=O)Nc1cccc(-c2ccc3ncnc(NC4CCNCC4)c3c2)c1`, with above 20 µM.
For the compound `Cc1noc(C)c1C(=O)N1CCC2(CCCN(C(c3ccccc3)c3ccccc3)C2)CC1`, the Potency is above 20 µM.
With `COC(=O)N1CCC2(CC1)CN(c1cccc(-c3ccccc3)c1)C2` the figure was above 20 µM; with `O=C(c1cnccn1)N1CCC2(CCN(Cc3cc(C(F)(F)F)cc(C(F)(F)F)c3)CC2)CC1`, above 20 µM.
With `COc1cccc(-c2ccc3ncnc(Nc4ccccc4)c3c2)c1` the figure was above 20 µM; with `COc1ccc(-c2nc3cnc(OC)nc3n(CCc3ccccc3)c2=O)cc1`, above 20 µM.
With `Cc1nc2cnc(N(C)C)nc2n(CCC#N)c1=O` the figure was above 20 µM; with `O=c1c(-c2cccc(Cl)c2)nc2cncnc2n1Cc1ccccc1`, above 20 µM.
Consider `N#CCCn1c(=O)c(-c2ccccc2)nc2cnc(N3CCOCC3)nc21`, for which the Potency was above 20 µM.
Then `Cc1cccc(CNc2ncnc3ccc(-c4cccc(NS(C)(=O)=O)c4)cc23)c1`, with above 20 µM; and `COc1ccccc1CN1CC[C@@]2(CCCN(C(=O)c3ccco3)C2)C1`, with above 20 µM; and `COc1ccccc1CNc1ncnc2ccc(-c3cccnc3)cc12`, with above 20 µM.
With `O=C(Nc1cccc(F)c1)N1CC[C@@]2(CCCN(C(=O)c3csnn3)C2)C1` the figure was above 20 µM; with `CN(C)c1ccc(-c2cncnc2Nc2ccccc2)cc1`, above 20 µM; with `CN1CCN(c2ncc3nc(CCc4ccccc4)c(=O)n(Cc4ccc(F)cc4)c3n2)CC1`, above 20 µM.
Then `COc1ccccc1CCn1c(=O)c(-c2cccs2)nc2cncnc21`, with above 20 µM; and `CNc1ncnc2ccc(-c3ccc4c(c3)OCO4)cc12`, with above 20 µM.
Consider `CN1CCN(c2ncc3nc(-c4cc(F)cc(F)c4)c(=O)n(C4CC4)c3n2)CC1`, for which the Potency is above 20 µM.
Then `O=C(c1csnn1)N1CCC[C@@]2(CCN(Cc3cc(C(F)(F)F)cc(C(F)(F)F)c3)C2)C1`, with above 20 µM.
Then `COc1cccc(Cn2c(=O)c(C)nc3cnc(Oc4cccc(Cl)c4)nc32)c1`, with above 20 µM; and `COc1ncc2nc(-c3cn(C)c4ccccc34)c(=O)n(CCc3ccccc3)c2n1`, with above 20 µM; and `COc1ncc2nc(-c3ccc(F)cc3)c(=O)n(CCc3ccccc3)c2n1`, with above 20 µM.
`O=C(Nc1cccc(F)c1)N1CC2(CCN(C(=O)c3cc(C(F)(F)F)cc(C(F)(F)F)c3)CC2)C1`: the Potency was above 4 µM.
With `Cc1noc(C)c1C(=O)N1CCC[C@@]2(CCN(c3ncccn3)C2)C1` the figure was above 20 µM; with `O=c1c(-c2ccc(F)cc2)nc2cnc(Oc3cccc(Cl)c3)nc2n1C1CC1`, above 20 µM; with `COc1ccc(NC(=O)N2CC3(CCN(C(=O)c4ccc(OC)cc4)CC3)C2)cc1`, above 20 µM.
With `COc1cccc(Cn2c(=O)c(-c3ccc(Cl)cc3)nc3cnc(N4CCOCC4)nc32)c1` the figure was above 20 µM; with `c1ccc(Nc2ncnc3ccc(-c4ccc5c(c4)OCO5)cc23)cc1`, above 20 µM; with `Cc1nc2cnc(Oc3ccccc3)nc2n(C)c1=O`, above 20 µM.
With `COc1ccc(Oc2ncc3nc(-c4cn(C)c5ccccc45)c(=O)n(CCC#N)c3n2)cc1` the figure was above 20 µM; with `COc1ccccc1CN1CCC2(CC1)CCN(C(=O)c1ccncc1)CC2`, above 20 µM; with `COc1ccc2[nH]cc(CCNc3ccnc(-c4ccccc4Cl)n3)c2c1`, above 20 µM.
In the case of `CS(=O)(=O)N1CCC2(CCCN(Cc3ccc(C#N)cc3)C2)CC1`, the Potency was above 20 µM.
Then `Cc1noc(C)c1-c1nccc(NCc2ccccc2)n1`, with above 20 µM; and `Cc1noc(C)c1-c1nccc(NCc2cccnc2)n1`, with above 20 µM.
With `COc1cccc(Cn2c(=O)c(-c3ccc(F)c(F)c3)nc3cncnc32)c1` the figure was above 20 µM; with `CN(C)Cc1ccccc1-c1ccc2ncnc(N(C)C)c2c1`, above 20 µM.
With `CC(C)NC(=O)N1CCC2(CC1)CCN(C(=O)c1cccc(F)c1)CC2` the figure was above 20 µM.
For `Cc1cnc(CNc2cc(-c3ccccc3Cl)ncn2)cn1`, the Potency is above 20 µM.
Turning to `Cc1noc(C)c1C(=O)N1CCC2(CC1)CCN(c1ccncc1)CC2`, the Potency is above 20 µM.
Then `Cn1cc(-c2nc3cnc(N4CCNCC4)nc3n(C)c2=O)c2ccccc21`, with above 20 µM; and `COc1ccc(-c2nc3cnc(N4CCOCC4)nc3n(Cc3cccc(OC)c3)c2=O)cc1`, with above 20 µM.
With `CN(C)Cc1ccccc1-c1cc(-n2ccnc2)ncn1` the figure was above 20 µM; with `CCNc1ncc2ncc(=O)n(Cc3cccs3)c2n1`, above 20 µM.
With `CN(C)c1ncnc2ccc(-c3cccc(NS(C)(=O)=O)c3)cc12` the figure was above 20 µM; with `CN(C)C(=O)c1ccc(-c2cncnc2N2CCNCC2)cc1`, above 20 µM; with `Cn1cccc1C(=O)N1CCC[C@@]2(CCN(Cc3ccccc3)C2)C1`, above 20 µM.
Turning to `CN(C)C(=O)c1ccc(-c2ccc3ncnc(NCc4cccs4)c3c2)cc1`, the Potency is above 20 µM.
Then `CC(C)CN1CC[C@@]2(CCCN(C(=O)c3ccco3)C2)C1`, with above 20 µM; and `CC(C)NC(=O)N1CCC2(CC1)CCN(C(=O)c1cccn1C)CC2`, with above 20 µM.
With `O=c1cnc2cnc(N3CCNCC3)nc2n1C1CC1` the figure was above 20 µM.
With `COC(=O)N1CCC2(CCN(C(=O)Nc3ccc(OC)cc3)CC2)CC1` the figure was above 20 µM.

The values are drawn from PubChem BioAssay (NCATS).
